# Experimental data published in PubChem BioAssay (NCATS).
# Inconclusive results are not listed. The source made the active and inactive calls. Unless noted, calls follow the shape of the dose curve; as a rule, active = well fitted curve in the direction sought with a large enough effect; inconclusive = small, poorly fitted or top-dose-only effect, or another doubt; inactive = no such curve, though single readings can be large; an effect the other way counts as inactive or inconclusive.
# System: not listed separately
# Assay: qHTS assay for small molecule agonists of the antioxidant response element (ARE) signaling pathway measured by Nrf2-dependant transcriptional activity (AID 720636; active = well fitted curve in the direction sought with a large enough effect in the repeat runs; an effect the other way counts as inactive or inconclusive;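 also: HepG2 cells with an ARE-driven luciferase reporter; % of control where 0% means no effect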)
# Conditions: ARE-luc HepG2, Nrf2 luciferase reporter, 16 h; series mostly up to 92.4 µM
# Summary of the method: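 ONE-Glo luminescence, read 30 min after reagent addition at room temperature, reflected ARE reporter activity in HepG2 cells that had been incubated with compound for 16 hr at 37 C in 1% dialyzed FBS.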
row,Compound,Potency
1,CCCCCCCC[Si](Cl)(Cl)Cl,inactive
2,CCCCCCCOC(=O)c1ccccc1C(=O)OCCCCCCC,inactive
3,C=Cc1ccc(P(c2ccccc2)c2ccccc2)cc1,inactive
4,CCCCCCCCCCCCCCCCCCN,inactive
5,CC(=O)N(CCN(C(C)=O)C(C)=O)C(C)=O,inactive
6,CCCC/C=C\CCCCCCCCO,inactive
7,Nc1cc(Cl)nc(C(=O)O)c1Cl,inactive
8,C[Si](Cl)(Cl)[Si](C)(Cl)Cl,inactive
9,CCCCCCCCCc1ccccc1,inactive
10,COC(=O)c1c(Cl)nn(C)c1S(=O)(=O)NC(=O)Nc1nc(OC)cc(OC)n1,inactive
11,CC1(C)CC(NCCCCCCNC2CC(C)(C)NC(C)(C)C2)CC(C)(C)N1,inactive

# System: not listed separately
# Assay: qHTS assay for small molecule agonists of the antioxidant response element (ARE) signaling pathway measured by Nrf2-dependant transcriptional activity - cell viability counter screen (AID 720653; active = well fitted curve in the direction sought with a large enough effect in the repeat runs; an effect the other way counts as inactive or inconclusive; also: % is scaled to controls: 0 for no effect and ±100 for the full control effect)
# Conditions: ARE-bla HepG2 viability, CellTiter-Glo ATP luminescence, 16 h; max response: active compounds read low
# Summary of the method: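 ARE-bla HepG2 cells (2,000/well) rested 5 hrs at 37C/5% CO2, then exposed to compounds in DMSO for 16 hrs. Viability was read in the same wells as intracellular ATP by luminescence, 30 min at room temperature after reagent addition.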
row,Compound,max response
1,CNc1nc(=O)n(C2CCCCC2)c(=O)n1C,3.71% (inactive)
2,CCCCCCCC[Si](Cl)(Cl)Cl,-9.8% (inactive)
3,CCCCCCCOC(=O)c1ccccc1C(=O)OCCCCCCC,6.19% (inactive)
4,C=Cc1ccc(P(c2ccccc2)c2ccccc2)cc1,-10.4% (inactive)
5,CCCCCCCCCCCCCCCCCCN,-7.69% (inactive)
6,CC(=O)N(CCN(C(C)=O)C(C)=O)C(C)=O,-1.28% (inactive)
7,CCCC/C=C\CCCCCCCCO,-0.523% (inactive)
8,Nc1cc(Cl)nc(C(=O)O)c1Cl,-4.32% (inactive)
9,C[Si](Cl)(Cl)[Si](C)(Cl)Cl,-3.61% (inactive)
10,CCCCCCCCCc1ccccc1,4.47% (inactive)
11,CS/C(=N\O)C(=O)N(C)C,-5.16% (inactive)
12,C[Si](Cl)(Cl)c1ccccc1,-14.9% (inactive)
13,COC(=O)c1c(Cl)nn(C)c1S(=O)(=O)NC(=O)Nc1nc(OC)cc(OC)n1,-2.6% (inactive)
14,CC1(C)CC(NCCCCCCNC2CC(C)(C)NC(C)(C)C2)CC(C)(C)N1,-7.27% (inactive)
15,Cc1ccc(C(=O)c2ccccc2)cc1,-0.957% (inactive)

# System: not listed separately
# Assay: qHTS assay for cell viability of HEK293 cells (AID 743288); also: % is scaled to controls: 0 for no effect and ±100 for the full control effect; nearly all actives have a fitted effect of over 50% in size
# Conditions: ATP luminescence (CellTiter-Glo), 18 h; max response: active compounds read low
# Summary of the method: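 ATP luminescence (CellTiter-Glo) reports metabolically competent cell number after parental HEK293 cells, 2,000/well, were treated with DMSO-dissolved compounds for 18 h at 37 C; reagent incubation 30 min, room temperature.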
row,Compound,max response
1,CNc1nc(=O)n(C2CCCCC2)c(=O)n1C,-6.85% (inactive)
2,CCCCCCCC[Si](Cl)(Cl)Cl,-3.47% (inactive)
3,CCCCCCCOC(=O)c1ccccc1C(=O)OCCCCCCC,-8.86% (inactive)
4,C=Cc1ccc(P(c2ccccc2)c2ccccc2)cc1,-7.87% (inactive)
5,CCCCCCCCCCCCCCCCCCN,4.92% (inactive)
6,CC(=O)N(CCN(C(C)=O)C(C)=O)C(C)=O,-0.359% (inactive)
7,CCCC/C=C\CCCCCCCCO,-8.96% (inactive)
8,Nc1cc(Cl)nc(C(=O)O)c1Cl,1.25% (inactive)
9,C[Si](Cl)(Cl)[Si](C)(Cl)Cl,-7.2% (inactive)
10,CCCCCCCCCc1ccccc1,2.81% (inactive)
11,CS/C(=N\O)C(=O)N(C)C,-6.73% (inactive)
12,C[Si](Cl)(Cl)c1ccccc1,-2.42% (inactive)
13,COC(=O)c1c(Cl)nn(C)c1S(=O)(=O)NC(=O)Nc1nc(OC)cc(OC)n1,-3.18% (inactive)
14,CC1(C)CC(NCCCCCCNC2CC(C)(C)NC(C)(C)C2)CC(C)(C)N1,-6.6% (inactive)
15,Cc1ccc(C(=O)c2ccccc2)cc1,-2.28% (inactive)

# System: not listed separately
# Assay: qHTS assay for cell viability of the p53RE-bla HCT-116 cell line (AID 743292); also: % is scaled to controls: 0 for no effect and ±100 for the full control effect; nearly all actives have a fitted effect of over 55% in size
# Conditions: p53RE-bla HCT-116 viability, ATP luminescence, 16 h; series mostly up to 95 µM
# Summary of the method: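 After plating at 4,000 cells per well and a 5 h rest at 37 C, HCT-116 cells carrying p53RE-bla received test chemicals in DMSO. Sixteen hours later at 37 C, CellTiter-Glo was added and luminescence recorded following 30 min at room temperature.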
row,Compound,Potency
1,CNc1nc(=O)n(C2CCCCC2)c(=O)n1C,inactive
2,CCCCCCCC[Si](Cl)(Cl)Cl,inactive
3,CCCCCCCOC(=O)c1ccccc1C(=O)OCCCCCCC,inactive
4,C=Cc1ccc(P(c2ccccc2)c2ccccc2)cc1,inactive
5,CCCCCCCCCCCCCCCCCCN,inactive
6,CC(=O)N(CCN(C(C)=O)C(C)=O)C(C)=O,inactive
7,CCCC/C=C\CCCCCCCCO,inactive
8,Nc1cc(Cl)nc(C(=O)O)c1Cl,inactive
9,C[Si](Cl)(Cl)[Si](C)(Cl)Cl,inactive
10,CS/C(=N\O)C(=O)N(C)C,inactive
11,COC(=O)c1c(Cl)nn(C)c1S(=O)(=O)NC(=O)Nc1nc(OC)cc(OC)n1,inactive
12,CC1(C)CC(NCCCCCCNC2CC(C)(C)NC(C)(C)C2)CC(C)(C)N1,inactive
13,Cc1ccc(C(=O)c2ccccc2)cc1,inactive

# Molecular target: Nuclear receptor subfamily 1 group I member 2 (Rattus norvegicus) (UniProt Q9R1A7)
# Assay: qHTS assay for small molecule activators of the rat pregnane X receptor (rPXR) signaling pathway (AID 651751; call rule not given here; also: 0% is about no effect)
# Conditions: rPXR reporter cells, luciferase (One-Glo), 24 h
# Nuclear receptor subfamily 1 group I member 2 (Rattus norvegicus), sequence (Q9R1A7 whole entry, looked up): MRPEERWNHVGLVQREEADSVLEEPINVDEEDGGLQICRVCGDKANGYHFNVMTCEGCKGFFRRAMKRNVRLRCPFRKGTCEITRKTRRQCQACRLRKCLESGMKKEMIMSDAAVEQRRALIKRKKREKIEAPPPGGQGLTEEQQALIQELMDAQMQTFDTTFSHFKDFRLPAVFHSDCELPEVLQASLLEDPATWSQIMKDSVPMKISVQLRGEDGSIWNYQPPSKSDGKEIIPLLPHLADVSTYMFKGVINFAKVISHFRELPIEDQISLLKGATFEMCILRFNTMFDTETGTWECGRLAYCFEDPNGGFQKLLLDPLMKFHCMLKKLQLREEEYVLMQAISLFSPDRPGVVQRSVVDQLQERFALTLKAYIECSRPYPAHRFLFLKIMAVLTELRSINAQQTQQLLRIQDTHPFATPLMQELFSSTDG
row,Compound,max response
1,CNc1nc(=O)n(C2CCCCC2)c(=O)n1C,-0.0446% (inactive)
2,CCCCCCCC[Si](Cl)(Cl)Cl,0.644% (inactive)
3,CCCCCCCOC(=O)c1ccccc1C(=O)OCCCCCCC,-1.98% (inactive)
4,C=Cc1ccc(P(c2ccccc2)c2ccccc2)cc1,0.774% (inactive)
5,CCCCCCCCCCCCCCCCCCN,-2.88% (inactive)
6,CC(=O)N(CCN(C(C)=O)C(C)=O)C(C)=O,-0.996% (inactive)
7,CCCC/C=C\CCCCCCCCO,12.2% (inactive)
8,Nc1cc(Cl)nc(C(=O)O)c1Cl,2.09% (inactive)
9,C[Si](Cl)(Cl)[Si](C)(Cl)Cl,6.3% (inactive)
10,CCCCCCCCCc1ccccc1,1.1% (inactive)
11,CS/C(=N\O)C(=O)N(C)C,-0.0731% (inactive)
12,C[Si](Cl)(Cl)c1ccccc1,-3.28% (inactive)
13,COC(=O)c1c(Cl)nn(C)c1S(=O)(=O)NC(=O)Nc1nc(OC)cc(OC)n1,1.48% (inactive)
14,CC1(C)CC(NCCCCCCNC2CC(C)(C)NC(C)(C)C2)CC(C)(C)N1,1.41% (inactive)
15,Cc1ccc(C(=O)c2ccccc2)cc1,3.11% (inactive)
